Test [1] deals with Thyrotropin-releasing hormone receptor (Homo sapiens) (UniProt P34981). Put plainly: qHTS assay to identify small molecule agonists of the thyrotropin-releasing hormone receptor (TRHR) signaling pathway (AID 1346891; calls by dose curve; further: series mostly up to about 58 µM). The method in brief:
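Agonist-mode intracellular calcium readout: kinetic fluorescence over 3 min at 1 s intervals after compound addition to TRHR-HEK293 cells (18 h seeded, 2 h dye-loaded at 37 C). Fifteen concentrations, triplicates.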
A general note: Quantitative high-throughput screening tests each substance at several concentrations.

Test [2] is described as follows: Human pregnane X receptor (PXR) small molecule agonists, qHTS cell viability counter screen (AID 1346977). Further: nearly all actives have a fitted effect of over 50% in size. The method in brief:
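Same-well viability read: CellTiter-Fluor added after 23 hr compound exposure, fluorescence measured 1 hr later. Cells were PXR-Luc HepG2 seeded at 2,000/well in 5% charcoal-stripped FBS medium, rested 5 hr before dosing at 37 C.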

The nature of test [3]: Caspase-3/7 induction in HepG2 cells by small molecules, qHTS assay (AID 1346978). Further: nearly all actives have a fitted effect of over 15% in size. Summed up:
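Caspase-3/7 induction was measured by Caspase-Glo 3/7 luminescence (30 min, room temperature) after a 17 hr compound exposure of wild-type HepG2 cells seeded at 2,000 per well and pre-incubated 5 hr.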

Test [4] is described as follows: Caspase-3/7 induction in CHO-K1 cells by small molecules, qHTS cell viability counter screen (AID 1346979). Further: nearly all actives have a fitted effect of over 35% in size. Summed up:
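Cytotoxicity counter screen: CellTiter-Fluor added to compound-treated wild-type CHO-K1 cells at 16 h (37C, 5% CO2), fluorescence measured 1 h later; same wells as caspase-3/7 measurement.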

Test [5] in a line: Caspase-3/7 induction in CHO-K1 cells by small molecules, qHTS assay (AID 1346980). Further: nearly all actives have a fitted effect of over 15% in size. The method in brief:
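Luminescent Caspase-Glo 3/7 read (30min, room temperature) quantified apoptosis induction. Cells were wild-type CHO-K1, treated with compound for 17hr at 37 C and 5% CO2.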

Test [6] is described as follows: Caspase-3/7 induction in HepG2 cells by small molecules, qHTS cell viability counter screen (AID 1346981). Further: series mostly up to about 92 µM; nearly all actives have a fitted effect of over 30% in size. The method in brief:
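Counter screen for cytotoxicity: HepG2 exposed 16 hr to compounds, then CellTiter-Fluor viability signal (fluorescence, 1 hr reagent incubation).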

Test [7] deals with Nuclear receptor subfamily 1 group I member 2 (Homo sapiens) (UniProt O75469). Description: Human pregnane X receptor (PXR) small molecule agonists, qHTS assay (AID 1346982). Further: nearly all actives have a fitted effect of over 35% in size. Further: potency means the concentration at half of the fitted maximal effect. Summed up: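 Luminescence (ONE-Glo, 30 min RT) after 24 hr compound exposure of PXR-Luc HepG2 cells; cells rested 5 hr post-plating in 5% charcoal-stripped FBS medium.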

This note sets out measurements from PubChem BioAssay (Tox21).

SMILES strings stand for the structures. Unmarked numbers belong to inactive results. Inconclusive results are not listed. Active and inactive are the calls of the source. Unless noted, the call rests on the fitted dose curve; in most records, active means well fitted curve in the direction sought with a large enough effect in the repeat runs; inconclusive means weak or mixed curves; inactive means no such curve, though single readings can be large; an effect the other way counts as inactive or inconclusive.

Chain of Thyrotropin-releasing hormone receptor (Homo sapiens) (P34981 whole entry, looked up): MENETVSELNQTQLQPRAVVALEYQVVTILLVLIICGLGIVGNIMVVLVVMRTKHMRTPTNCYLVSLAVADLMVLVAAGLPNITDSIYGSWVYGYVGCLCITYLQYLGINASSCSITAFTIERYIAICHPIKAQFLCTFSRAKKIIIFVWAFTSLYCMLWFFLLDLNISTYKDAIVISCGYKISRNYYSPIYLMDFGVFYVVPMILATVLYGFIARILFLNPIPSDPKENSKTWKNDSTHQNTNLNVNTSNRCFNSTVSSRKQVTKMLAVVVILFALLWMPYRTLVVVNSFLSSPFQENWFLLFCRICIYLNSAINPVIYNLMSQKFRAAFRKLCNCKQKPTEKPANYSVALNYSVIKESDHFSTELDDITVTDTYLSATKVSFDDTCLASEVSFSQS
Chain of Nuclear receptor subfamily 1 group I member 2 (Homo sapiens) (O75469 whole entry, looked up): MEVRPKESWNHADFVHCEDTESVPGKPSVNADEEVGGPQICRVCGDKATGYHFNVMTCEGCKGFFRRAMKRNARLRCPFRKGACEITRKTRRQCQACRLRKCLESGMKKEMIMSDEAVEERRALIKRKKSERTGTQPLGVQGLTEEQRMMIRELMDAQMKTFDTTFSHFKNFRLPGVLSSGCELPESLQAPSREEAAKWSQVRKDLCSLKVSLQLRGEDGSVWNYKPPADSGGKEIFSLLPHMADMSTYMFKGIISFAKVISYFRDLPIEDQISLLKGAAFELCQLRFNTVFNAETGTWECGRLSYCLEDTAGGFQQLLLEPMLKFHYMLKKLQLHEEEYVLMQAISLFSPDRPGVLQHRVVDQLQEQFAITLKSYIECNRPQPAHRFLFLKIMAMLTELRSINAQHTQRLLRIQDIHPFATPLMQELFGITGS

As for `COc1cc(Cl)ccc1Cl`, the Potency result in test [1], in test [2], in test [3], in test [4], in test [6] and in test [7] was “inactive” throughout. The call in test [5] was inactive.
Regarding `COc1cc(C)ccc1C(C)C`, the Potency entry in test [1], in test [2], in test [3], in test [4], in test [6] and in test [7] was “inactive” in each case. In addition, the outcome in test [5] was inactive.
As for `Cc1ccc(C=O)s1`, the Potency entry in test [1], in test [2], in test [3], in test [4], in test [6] and in test [7] was “inactive” each time. In test [5], the compound was classed as inactive.
For the compound `O=[N+]([O-])c1nccn1CO[C@@H](CO)[C@H](O)CO`, the Potency entry in test [1], in test [2], in test [3], in test [4], in test [6] and in test [7] was “inactive” each time. Further, the call in test [5] was inactive.
As for `CO[Si](C)(C)OC`, the Potency result in test [1], in test [2], in test [3], in test [4], in test [6] and in test [7] was “inactive” in each case. Moreover, in test [5], the result was inactive.
For the compound `Cc1cn([C@@H]2O[C@H](CO)[C@@H](O)[C@@H]2F)c(=O)[nH]c1=O`, the Potency entry in test [1], in test [2], in test [3], in test [4], in test [6] and in test [7] was “inactive” in each case. The compound was classed as inactive in test [5].
For `CC(=O)OC1C2(C)CCC(C2)C1(C)C` (centres undefined), the Potency entry in test [1], in test [2], in test [3], in test [4], in test [6] and in test [7] was “inactive” each time. For the same compound, the call in test [5] was inactive.
Regarding `C1CCOC1`, the Potency entry in test [1], in test [2], in test [3], in test [4] and in test [6] was “inactive” in each case. For the same compound, the compound was classed as inactive in test [5].
As to `CC(=O)Nc1ccc(C)c(Cl)c1`, the Potency entry in test [1], in test [2], in test [3], in test [4] and in test [6] was “inactive” each time. For the same compound, the compound was called inactive in test [5].
On to `CCCCC1CCC(=O)O1` (centres undefined), for which the Potency result in test [1], in test [2], in test [3], in test [4], in test [6] and in test [7] was “inactive” throughout. In addition, in test [5], the compound was called inactive.
In the case of `O=Cc1ccc(F)c(Br)c1`, the Potency entry in test [1], in test [2], in test [3], in test [4], in test [6] and in test [7] was “inactive” throughout. For the same compound, in test [5], the compound was called inactive.
On to `CN(CC1(C)CCCO1)S(=O)(=O)c1ccc(Cl)c(S(N)(=O)=O)c1` (centres undefined), for which the Potency entry in test [1], in test [2], in test [3], in test [4] and in test [6] was “inactive” each time. Besides, the result in test [5] was inactive. Moreover, the Potency in test [7] was 10.6 µM (active).
As to `CCOC(=O)C1CC(=O)C(=C(O)C2CC2)C(=O)C1` (centres undefined), the Potency result in test [1], in test [2], in test [3], in test [4], in test [6] and in test [7] was “inactive” in each case. Moreover, the call in test [5] was inactive.
Regarding `COC(=O)N[C@H](C(=O)N[C@@H](Cc1ccccc1)[C@@H](O)CN(Cc1ccc(-c2ccccn2)cc1)NC(=O)[C@@H](NC(=O)OC)C(C)(C)C)C(C)(C)C`, the Potency result in test [1], in test [2], in test [3], in test [4] and in test [6] was “inactive” in each case. In test [5], the call was inactive.
With `Cc1onc(-c2ccccc2)c1C(=O)Cl`, the Potency result in test [1], in test [2], in test [3], in test [4], in test [6] and in test [7] was “inactive” in each case. The outcome in test [5] was inactive.
Take `CC(=O)OC(C)OC(C)=O`: the Potency entry in test [1], in test [2], in test [3], in test [4], in test [6] and in test [7] was “inactive” each time. Moreover, the compound was classed as inactive in test [5].
On to `FC(F)(F)C(Cl)(Cl)Cl`, for which the Potency result in test [1], in test [2], in test [3], in test [4], in test [6] and in test [7] was “inactive” each time. Also, in test [5], the compound was classed as inactive.
`CCOC(=O)NCCC[Si](OCC)(OCC)OCC`: the Potency result in test [1], in test [2], in test [3], in test [4], in test [6] and in test [7] was “inactive” throughout. For the same compound, the compound was classed as inactive in test [5].
As to `OCc1c2ccccc2cc2ccccc12`, the Potency entry in test [1], in test [2], in test [3], in test [4] and in test [6] was “inactive” throughout. Moreover, the compound was classed as inactive in test [5]. Also, the Potency in test [7] is 48.7 µM (active).
For `CC1CN(c2ccccc2)NC1=O` (centres undefined), the Potency entry in test [1], in test [2], in test [3], in test [4] and in test [6] was “inactive” each time. Moreover, in test [5], the compound was called inactive. The Potency in test [7] was 54.5 µM (active).
On to `C[C@]12C(=O)OC(=O)[C@H]1[C@H]1C=C[C@@H]2C1`, for which the Potency result in test [1], in test [2], in test [3], in test [4], in test [6] and in test [7] was “inactive” throughout. For the same compound, the compound was classed as inactive in test [5].
On to `O=C1CCCCCCCCCCC(=O)OCCO1`, for which the Potency entry in test [1], in test [2], in test [3], in test [4], in test [6] and in test [7] was “inactive” throughout. For the same compound, the compound was called inactive in test [5].
In the case of `CCCNC(C)(C)COC(=O)c1ccccc1`, the Potency result in test [1], in test [2], in test [3], in test [4] and in test [6] was “inactive” each time. In addition, the compound was called inactive in test [5].
With `CCCCNc1ccc(C(=O)OCCN(CC)CC)cc1`, the Potency result in test [1], in test [2], in test [3], in test [4] and in test [6] was “inactive” each time. Besides, in test [5], the compound was classed as inactive.
`CC1=C2[C@H](/C=C(\C)C(=O)O)CC[C@@H](C)[C@H]2CC1`: the Potency entry in test [1], in test [2], in test [3], in test [4] and in test [6] was “inactive” in each case. Moreover, the outcome in test [5] was inactive. Also, the Potency in test [7] is 56.5 µM (active).
`COc1nc(C)nc(NC(=O)NS(=O)(=O)c2ccccc2OCCCl)n1`: the Potency entry in test [1], in test [2], in test [3], in test [4], in test [6] and in test [7] was “inactive” in each case. For the same compound, in test [5], the call was inactive.
Take `O=C1CCCCC1C1CCCCC1` (centres undefined): the Potency result in test [1], in test [2], in test [3], in test [4], in test [6] and in test [7] was “inactive” each time. Also, the result in test [5] was inactive.
For the compound `CC(C)(CO)[C@@H](O)C(=O)NCCC(=O)O`, the Potency result in test [1], in test [2], in test [3], in test [4], in test [6] and in test [7] was “inactive” throughout. For the same compound, the outcome in test [5] was inactive.
On to `COC(=O)C(C)O` (centres undefined), for which the Potency entry in test [1], in test [2], in test [3], in test [4], in test [6] and in test [7] was “inactive” in each case. Also, the result in test [5] was inactive.
For the compound `CCCCNc1cc(C(=O)O)cc(S(N)(=O)=O)c1Oc1ccccc1`, the Potency entry in test [1], in test [2], in test [3], in test [4] and in test [6] was “inactive” throughout. Further, the compound was called inactive in test [5].
